The subject of this assay is Trypanosoma brucei. The assay is described as follows: Trypanosoma brucei 72 hour study. It counts as functional, organism-based. More on the design: scale not given: in the data most compounds retested in dose-response had high values.

In all, about 66,000 compounds went through this assay and about 960 (1.5%) showed an effect of 50% or more. Shown is part of a subset that was picked to be rich in strong results.

Take `CN1CCOC(CNC(=O)Cc2coc(-c3ccccc3)n2)C1` (stereo not drawn): the “Percent Effect” value is, setting by setting: (30.3 µM, […]) -0.1289%; (10 mM, 10 mM as filed; unlikely as a test dose) -18.77%.

In the case of `CN1CCOC(CNCc2coc(-c3cccc(Cl)c3)n2)C1` (stereo not drawn), the “Percent Effect” value (30.3 µM, […]) amounted to 98.76% and the “Percent Effect” value (10 mM, 10 mM as filed; unlikely as a test dose) is recorded as -110.4%.

For the compound `CN1CCOC(CNCc2coc(-c3cccs3)n2)C1` (stereo not drawn), where the note is “30 µM, 30.03 µM”, the “Percent Effect” value is given as -23.33%.

As to `CN1CCOC(CNCc2c(Cl)nc3ccccn23)C1` (stereo not drawn), for the setting “30 µM, 30.03 µM”, the “Percent Effect” value is -12.37%.

Consider `CN1CCOC(CNCc2coc(-c3ccccc3Cl)n2)C1` (stereo not drawn), for which the “Percent Effect” value (30.3 µM, […]) is given as 54.4% and the “Percent Effect” value (10 mM, 10 mM as filed; unlikely as a test dose) was -73.24%.

As for `CCCS(=O)(=O)N1C[C@H]2C[C@H](C(=O)N3CCOCC3)[C@@H](C1)O2`, the “Percent Effect” value (30.3 µM, […]) was -5.473%.

Turning to `CN(C)CCOCc1nnc2n1CCN(Cc1ccc(F)cc1)CC2.O=C(O)C(F)(F)F.O=C(O)C(F)(F)F`, the “Percent Effect” value (30.3 µM, […]) is listed as -11.21%.

In the case of `O=C(O)C(F)(F)F.O=C(c1ccco1)N1C[C@H]2CCCN(Cc3ccoc3)[C@H]2C1`, the “Percent Effect” value (30 µM, 30.03 µM) is on record as -0.7502%.

For the compound `CC1c2ncc(Cn3cncn3)n2CCN1CC1CCOCC1.O=C(O)C(F)(F)F` (stereo not drawn), under “30.3 µM, […]”, the “Percent Effect” value was -11%.

Regarding `Fc1cccnc1N1CCOCC2(CCCN(c3nncs3)C2)C1.O=C(O)C(F)(F)F` (stereo not drawn), the “Percent Effect” value (30 µM, 30.03 µM) is given as 36.62%.

As for `CCN(CC)C(=O)CN1CCc2c(nc(C3CCNCC3)nc2NC)C1.Cl`, the “Percent Effect” value (30.3 µM, […]) is listed as -24.06%.

As to `CCn1cc(N2Cc3nc(N4CCC(C)CC4)ncc3C2=O)cn1`, where the note is “30.3 µM, […]”, the “Percent Effect” value was -21.22%.

Take `CN1CCOC(CNCc2coc(-c3ccc(Cl)cc3)n2)C1` (stereo not drawn): the “Percent Effect” value runs as follows: (30.3 µM, […]) 99.53%; (10 mM, 10 mM as filed; unlikely as a test dose) 19.14%.

On to `Cc1ccc(-c2nc(CNCC3CN(C)CCO3)cs2)o1` (stereo not drawn), for which, under “30.3 µM, […]”, the “Percent Effect” value was determined as 4.391%.

As to `Cc1ccc(-c2nc(CNCC3CN(C)CCO3)co2)c(C)c1` (stereo not drawn), the “Percent Effect” value by setting is: (30.3 µM, […]) 99.99%; (10 mM, 10 mM as filed; unlikely as a test dose) 61.89%.

For `CN1CCOC(CNCc2csc(C3CCCC3)n2)C1` (stereo not drawn), where the note is “10 µM”, the “Percent Effect” value is given as -49.15%.

For `Cc1ccc(-c2nc(CNC3CCc4ncnn4C3)co2)c(C)c1` (stereo not drawn), under “30 µM, 30.03 µM”, the “Percent Effect” value worked out at 30.05%.

In the case of `CN1CCOC(CNCc2nc(-c3ccoc3)no2)C1` (stereo not drawn), the “Percent Effect” value (30 µM, 30.03 µM) was -7.602%.

In the case of `CN(C)CCCN(Cc1cnn(C)c1)Cc1ccco1.O=C(O)CC(O)(CC(=O)O)C(=O)O`, the “Percent Effect” value (30.3 µM, […]) is given as -23.52%.

`O=C(O)C(F)(F)F.O=C(O)C(F)(F)F.c1cncc(CN2Cc3nccn3CC(Cn3cccn3)C2)c1` (stereo not drawn): under “30.3 µM, […]”, the “Percent Effect” value is reported as -81.67%.

As to `Cc1cc(-c2cnc(N3CCSCC3)nc2C(C)C)on1`, the “Percent Effect” value (30.3 µM, […]) is given as -15.33%.

As for `Cc1noc(C)c1CN1CCOCC12CCN(c1cnccn1)CC2.O=C(O)C(F)(F)F`, the “Percent Effect” value (30.3 µM, […]) is recorded as -24.7%.

For `Cc1nc(C)c(C(=O)Nc2cc(N3CCC(C)CC3)ncn2)s1`, the “Percent Effect” value (30.3 µM, […]) was -16.43%.

In the case of `Cc1ccccc1NC(=O)Nc1cc(N2CCCC2)ncn1`, the “Percent Effect” value (30.3 µM, […]) is reported as -35.39%.

Regarding `CC1CCN(c2cc(NC(=O)C3CC3)ncn2)CC1`, the “Percent Effect” value (30.3 µM, […]) stood at 71.79%.

With `COc1ccc(-c2csc3c2c(N)nc(=O)n3CCCN(C)C)cc1`, where the note is “30 µM, 30.03 µM”, the “Percent Effect” value is recorded as -33.83%.

With `CN(C)C(=O)C1CCN(Cc2csc(C(C)(C)C)n2)CC1`, the “Percent Effect” value (10 µM) is -5.321%.

Take `CCOC(=O)C1CCN(Cc2csc(C(C)(C)C)n2)CC1`: the “Percent Effect” value (30 µM, 30.03 µM) worked out at 96.9%.

Turning to `CCCNC(=O)C1CCN(Cc2csc(C(C)(C)C)n2)CC1`, where the note is “30 µM, 30.03 µM”, the “Percent Effect” value was -44.58%.

As for `CCNc1ccnc(CN2CCCC2C(=O)Nc2nccs2)c1` (stereo not drawn), the “Percent Effect” value (30.3 µM, […]) is reported as 28.37%.

For the compound `CC(=O)Nc1cccc(CN2CCCC2C(=O)Nc2nccs2)c1` (stereo not drawn), the “Percent Effect” value (30.3 µM, […]) is -3.044%.

For the compound `O=C(Nc1nccs1)C1CCCN1Cc1ccccn1` (stereo not drawn), the “Percent Effect” value (30.3 µM, […]) came to 98.2%.

For `O=C(NC[C@]12COC[C@H]1CN(Cc1cccs1)C2)c1ccsc1.O=C(O)C(F)(F)F`, under “30 µM, 30.03 µM”, the “Percent Effect” value turned out to be 48.3%.

Take `O=C(O)C(F)(F)F.c1csc(CN2CCn3c(Cn4cncn4)cnc3C2)c1`: the “Percent Effect” value (30.3 µM, […]) is on record as -144.4%.

In the case of `CC1=N[C@@]2(CC[C@@H]3CN(CC4CC4)C[C@@H]32)C(=O)N1CC1CC1.O=C(O)C(F)(F)F`, the “Percent Effect” value (30.3 µM, […]) is given as -38.25%.

With `Cc1cnn(CCNCc2nnc(-c3occc3C)o2)c1`, the “Percent Effect” value (10 µM) is on record as -38.66%.

`O=C(O)C(F)(F)F.O=C(O)C(F)(F)F.c1cnc(N2CCC3(CCN(CC4CCOC4)CC3)CC2)nc1` (stereo not drawn): the “Percent Effect” value (30 µM, 30.03 µM) is -26.62%.

In the case of `Cc1ccc(CN2CCC3(C2)C(=O)N(CC(N)=O)c2ccccc23)s1` (stereo not drawn), the “Percent Effect” value (30 µM, 30.03 µM) is reported as -6.982%.

With `O=C(O)C(F)(F)F.c1cnc(N2CCCC3(CCN(CC4CCOC4)CC3)C2)nc1` (stereo not drawn), the “Percent Effect” value (30 µM, 30.03 µM) is on record as 56.13%.

As to `Cc1ccc(CN2CCC3(C2)C(=O)N(CC2CC2)c2ccccc23)s1.O=C(O)C(F)(F)F` (stereo not drawn), the “Percent Effect” value (30.3 µM, […]) is 92.57%.

Consider `CN1CCC2(CCCN(c3nccc(C(F)(F)F)n3)C2)CC1.O=C(O)C(F)(F)F`, for which the “Percent Effect” value (30.3 µM, […]) came out at 3.781%.

Turning to `O=C(O)C(F)(F)F.c1cnc(N2CCC3(CCN(CC4CCOC4)CC3)C2)nc1` (stereo not drawn), the “Percent Effect” value (30 µM, 30.03 µM) is -13.94%.

With `O=C(O)C(F)(F)F.O=C1CC2(CCN(CC3CCOC3)CC2)c2ccccc2N1CC1CC1` (stereo not drawn), the “Percent Effect” value (30.3 µM, […]) was -4.569%.

As to `O=C(O)C(F)(F)F.O=C(O)C(F)(F)F.c1cnc(N2CCCC3(CCN(c4ncccn4)C3)C2)nc1` (stereo not drawn), the “Percent Effect” value (30 µM, 30.03 µM) was -31.26%.

Consider `O=C(O)C(F)(F)F.c1cnc(N2CC3(CCN(CC4CCOC4)CC3)c3ccccc32)nc1` (stereo not drawn), for which the “Percent Effect” value (30 µM, 30.03 µM) is recorded as -50.98%.

As for `CC(C)CN1C(=O)C2(CCN(CC3CCOCC3)C2)c2ccccc21.O=C(O)C(F)(F)F` (stereo not drawn), where the note is “30.3 µM, […]”, the “Percent Effect” value is on record as -1.145%.

For `CC(C)N1CCC2(CCCN(c3nccc(C(F)(F)F)n3)C2)CC1.O=C(O)C(F)(F)F`, under “30.3 µM, […]”, the “Percent Effect” value came to 63.32%.

Regarding `O=C(O)C(F)(F)F.O=C(O)C(F)(F)F.OCCN1CC2(CCN(CC3CC3)CC2)c2ccccc21`, the “Percent Effect” value (30 µM, 30.03 µM) is 101.2%.

The values are drawn from ChEMBL document CHEMBL3988442, “University of Dundee, Small-Polar-MMV Screening Library” (2021).
